VDR inh = vitamin D3 receptor (human) inhibition; actives 0.93% (n = 400,000); P11473; VDR-SRC2-3 peptide fluorescence polarization, 2 h; Potency, µM, without a hit: max response, negative = inhibition, most hits filed as inhibitors
Target sequence (P11473 whole entry, looked up): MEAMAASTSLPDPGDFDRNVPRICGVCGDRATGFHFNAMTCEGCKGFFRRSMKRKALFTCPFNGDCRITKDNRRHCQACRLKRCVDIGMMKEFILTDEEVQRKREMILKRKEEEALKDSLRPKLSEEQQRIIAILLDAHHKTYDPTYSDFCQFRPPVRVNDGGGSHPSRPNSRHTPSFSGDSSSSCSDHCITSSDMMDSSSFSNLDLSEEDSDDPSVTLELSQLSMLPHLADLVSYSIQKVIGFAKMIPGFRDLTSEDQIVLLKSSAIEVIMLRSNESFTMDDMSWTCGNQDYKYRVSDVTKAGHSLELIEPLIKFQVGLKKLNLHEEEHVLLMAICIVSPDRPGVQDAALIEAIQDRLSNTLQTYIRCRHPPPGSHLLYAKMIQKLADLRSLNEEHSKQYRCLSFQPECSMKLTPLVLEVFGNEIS
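FP read-out; VDR + SRC2-3 coactivator peptide; 23 nl compound by pintool; 2 h RT incubation; reagents held at 4 deg C, protected from light.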
GLS inh = glutaminase GLS (human) inhibition; Potency, µM (series often up to 45.5 µM), for inactives: at the top dose activity change, negative = inhibition, most hits filed as inhibitors; actives 0.21% (n = 410,000); O94925; GLS enzymatic activity, qHTS titration
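Human kidney-isoform GLS in 45 mM KH2PO4 pH 8.2, 0.02% Tween-20, with compound, started with 1mM L-Glutamine (added stock). Glutamate oxidase/HRP/Amplex red coupled fluorescence read at start and after 30 min at RT.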
TrxR1 substrate = rat thioredoxin reductase 1 substrate activity. actives 0.01% (n = 390,000). O89049. purified TrxR1 substrate turnover, NADPH consumption readout. Potency, µM (top dose mostly 114 µM), inactives show top-dose activity change, negative = substrate turnover; note: nearly all actives have a fitted effect of over 50% in size
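Rat TrxR1, dispensed at 90 nM, was prereduced with 400 uM NADPH (final) for 5 min at ~22 deg C, then incubated with compound 15 min before 400 uM selenite. A first-read NADPH fluorescence drop versus no-compound background flagged substrates.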
KAT2A inh = GCN5L2 (KAT2A) acetyltransferase inhibition | GCN5L2 HAT assay, ThioGlo1 CoA-SH fluorescence | Potency, µM (top dose mostly 58.9 µM), inactives show top-dose activity change, negative = inhibition, actives largely listed as inhibitors | actives 0.21% (n = 390,000)
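qHTS, 1536-well. 20nM enzyme, pH 7.5 HEPES/EDTA/Tween-20 buffer; 15 min compound preinc., RT. Start: 75uM H3(1-25), 70uM AcCoA, 50uM ThioGlo1. Read Ex340/Em540 at t=0 (autofluorescence flag) and t=20 min.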
Sfp PPTase inh = inhibitors of Bacillus subtilis Sfp phosphopantetheinyl transferase | Q9F4F7 | Biochemical Sfp PPTase activity, qHTS | Potency, µM, for inactives: largest response in the series, negative = inhibition, most hits filed as inhibitors | actives 3.5% (n = 310,000) | AID 1490;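 note: the enzyme is Sfp with the accession as filed and its product quenches rhodamine fluorescence; 0% = enzyme reaction without inhibitor and -100% = no enzyme wells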
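Sfp 15 nM + cpd, 15 min RT; start w/ rhodamine-CoA 5 uM, BHQ-2-YbbR 12.5 uM (final); 50 mM Hepes pH 7.6, 10 mM MgCl2, 0.01% NP-40, 0.01% BSA; read 525/598 nm at 0 and 30 min.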
TrxR1 inh = inhibitors of rat thioredoxin reductase 1; O89049; recombinant rTrxR1, NADPH fluorescence consumption, selenite substrate; actives 1% (n = 390,000); AID 588453; Potency, µM (series often up to 114 µM), for inactives: at the highest dose activity change, negative = inhibition, hits mostly inhibitors; note: nearly all actives have a fitted effect of over 65% in size
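Rat TrxR1 (90 nM in the dispensed reagent) was pre-reduced with 400 uM NADPH for 5 min at room temperature, then incubated with compound for 15 min. After 400 uM selenite was added, NADPH fluorescence (Ex 340/Em 450 nm) was followed for 8 min.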
* = called active by the depositor; ? = inconclusive; nt = no result shown; ! = not active in a repeat; [ ] = remark or other dose. Shown are actives, neighbours in structure and some others; about 3.8% of the full set was active somewhere. Calls come from the whole dose curve; as a rule, active = well fitted curve in the direction sought with a large enough effect; inconclusive = small, poorly fitted or top-dose-only effect, or another doubt; inactive = no such curve, though single readings can be large; an effect the other way counts as inactive or inconclusive. Unless noted, % is set by controls: 0 for no effect and ±100 for the full control effect; potency is the fitted concentration of half-maximal effect.

SMILES	VDR inh	GLS inh	TrxR1 substrate	KAT2A inh	Sfp PPTase inh	TrxR1 inh
Cc1ccc(S(=O)(=O)CCSc2ccc(C(F)(F)F)cn2)cc1	9%	-1%	3%	1%	15%	27%
O=C(O)c1cc(C(=O)O)cc(-c2ccc(/C=c3/sc4nc5ccccc5n4c3=O)o2)c1	8%	0%	-4%[57.1 µM]	-12%	7.1µM*	-11%[57.1 µM]
Cc1cc(C)cc(N2C(=O)N(c3ccccc3C)C3CS(=O)(=O)CC32)c1 (configuration not stated)	-5%	7%	12%	1%	17%	23%
COc1ccc(C(=O)CN2CCN(S(=O)(=O)c3cccc([N+](=O)[O-])c3)CC2)cc1OC	-5%	-3%	-10%	18%	35µM*	-19%
O=C1NN(c2cccc(Br)c2)C(=O)/C1=C\c1ccccc1	?	-25%	?	-5%	79µM*	11µM*
COc1ccc([C@H]2CC(=O)C=C(/C=C/Cc3ccccc3)C2)cc1	79µM*	-1%	-4%	-11%	nt	-20%[57.1 µM]
CCOc1ccc(C2/C(=C(\O)c3ccc4c(c3)OCCO4)C(=O)C(=O)N2CCCN2CCOCC2)cc1OC (configuration not stated)	-12%	-12%	1%	-6%	-29%	50µM*
CSc1ccc(S(=O)(=O)NCC(=O)OC(C)C(=O)NCc2ccccc2)cc1[N+](=O)[O-] (configuration not stated)	-7%	-9%	-8%	1%	nt	?
COc1ccccc1CNC(=O)CSC1=NCCS1	?	-1%	2%[57.1 µM]	-12%	0%	22%[57.1 µM]
Cc1ccc(Nc2ccccc2)cc1	7%	-13%	-8%	-3%	-7%	-4%
Cc1cc(O)c(C(c2ccccc2Cl)N2CCN(c3ccccc3)CC2)c(=O)n1Cc1ccco1 (configuration not stated)	-10%	42%	2%[57.1 µM]	-8%	nt	?
CC[C@H](NC(=O)[C@H](CCCN=C(N)N)NC(=O)[C@H](Cc1c[nH]c2ccccc12)NC(=O)[C@@H](N)CS)C(=O)N[C@@H](CCCN=C(N)N)C(=O)N[C@@H](Cc1ccc(O)cc1)C(N)=O	40µM*	nt	nt	?	-8%	nt
Cc1ccccc1-n1c(O)cc(=O)[nH]c1=S	-19%	2%	10%	-1%	56µM*	?
CCNc1ccc(Br)cc(C(=O)/C=C/c2c(Cl)cccc2Cl)c1=O	?	8%	-14%	?	16µM*	?
C#CCOc1c(Br)cc(/C=C2/C(=O)ON=C2C)cc1OC	?	-13%	-8%	-8%	56µM*	?
CC(O)(c1cccc(F)c1)c1nc(-c2cc(F)cc(F)c2)cs1 (configuration not stated)	nt	2%	nt	nt	nt	nt
COc1cc(/C=C/C(=O)c2ccc(Cl)s2)cc(OC)c1O	56µM*	-8%	-3%[57.1 µM]	-5%	?	-24%[57.1 µM]
COc1cccc(Cn2c(=O)c(CCc3ccccc3)nc3cnc(N4CCNCC4)nc32)c1	?	nt	nt	-18%	79µM*	nt
CN(C)c1ccc(C2Nc3cccc4cccc(c34)N2)cc1	25%	?	-6%	-3%	-25%	-9%
Cc1c(C#N)c2ccccc2n1C	17%	-6%	1%	2%	2%	8%
Cc1cccc(-n2c(=O)c3c4c(sc3n3c(C)nnc23)CCCC4)c1	-5%	3%	4%[57.1 µM]	1%	nt	5%[57.1 µM]
C=C1CCN(C(CC(C)C)C(=O)NCc2ccc(OC)cc2)S(=O)(=O)c2ccccc21 (configuration not stated)	0%	nt	-2%	nt	-5%	23%
CN(C)CCN(C(=O)c1cccc2ccccc12)c1nc2cc3c(cc2s1)OCO3	-2%	8%	-5%	-7%	79µM*	-3%
CCN(C(=O)c1sc2nc3n(c(=O)c2c1C)CCCCC3)c1ccc(OC)cc1	6%	2%	-1%	-11%	nt	71µM*
Cc1cc(=O)oc2cc(OCC3CC(c4ccc(Br)cc4)=NO3)ccc12 (configuration not stated)	14%	1%	43%	-2%	8%	25%
SMILES	VDR inh	GLS inh	TrxR1 substrate	KAT2A inh	Sfp PPTase inh	TrxR1 inh
O=C(CCc1ccccc1)NCc1ccc2c(c1)CCN2C(=O)c1ccc(Cl)cc1	-2%	-7%	6%[57.1 µM]	-19%	nt	15%[57.1 µM]
O=C(N/N=C/c1cccs1)c1ccccn1	-16%	8%	-2%	-28%	50µM*	7%
O=c1/c(=C\c2ccc3c(c2)OCO3)sc2n1CCCN=2	-8%	4%	-11%	-20%	7%	4%
COCCn1nnnc1C(c1ccc(OC)cc1OC)N1CCN(c2ccccc2F)CC1 (configuration not stated)	1%	0%	8%[57.1 µM]	-3%	10%	13%[57.1 µM]
O=C(NCCNC(=O)c1ccccn1)c1ccc(Cl)cc1	-17%	-19%	8%[57.1 µM]	-8%	10%	24%[0.0914 µM]
CC1CCCCN1Cc1nc2c(c(=O)n(C)c(=O)n2C)n1CCCc1ccccc1 (configuration not stated)	2%	1%	2%[57.1 µM]	nt	nt	-4%[57.1 µM]
CC(C)CNC(=O)C1Nc2ccccc2C2C=CCC12 (configuration not stated)	?	8%	9%[57.1 µM]	nt	nt	10µM*
O=C1c2ccccc2NC(c2ccccc2F)N1NS(=O)(=O)c1ccccc1 (configuration not stated)	-4%	-22%	59%	-4%	9%	41%
Oc1ccc(C(=S)N2CCCC2)cc1	?	10%	6%	?	20µM*	13%
CCOC(=O)CNC(=O)CN1CCCN(S(=O)(=O)c2ccc(Br)s2)CC1	-6%	7%	0%	-10%	-21%	16µM*
c1cncc(-c2nc(NCc3cccs3)c3ccccc3n2)c1	0%	-1%	5%[57.1 µM]	1%	79µM*!	8%[57.1 µM]
CCCCCCCCCCCCCCCCCCc1ccc(C(=O)/C=C\C(=O)O)cc1	?	nt	nt	2.8µM*	3%	nt
Cc1cccc(C)c1OCC(=O)N/N=C/c1cc2c(cc1[N+](=O)[O-])OCO2	5%	-1%	3%	-6%[0.501 µM]	-10%	21%
CCNC(=O)Nc1nc2ccccc2s1	0%	-7%	2%	-5%	-1%	2%
CC1=C(C(N)=O)C(c2ccc(C)o2)C(C(N)=O)=C(C)N1	2%	1%	1%	-2%	5%	?
CCOC(=O)c1c(-c2ccccc2)csc1NC(=O)c1cc(-c2ccc(C)c(F)c2)on1	0%	1%	2%	1%	nt	8%
c1ccc(COc2ccccc2CNC2CCCC2)cc1	8%	35%	1%[57.1 µM]	-3%	-4%	20%[57.1 µM]
Cc1ccccc1N1C(=O)CC(Sc2nnc(-c3ccccc3)o2)C1=O (configuration not stated)	-11%	-1%	12%[57.1 µM]	-24%	10µM*	?
COc1cc(/C=C(\C#N)C(=O)Nc2cccc3ncccc23)ccc1O	nt	nt	nt	-9%	14%	nt
O=C(NCCc1cn2ccsc2n1)C1CCCCC1	8%	-3%	9%[57.1 µM]	-11%	7%	14%[57.1 µM]
COc1ccc(N)cc1S(=O)(=O)Nc1ccccc1Cl	-7%	-1%	2%	-15%	6%	11%
NC(=O)CSc1oc(-c2ccco2)nc1S(=O)(=O)c1ccc(Br)cc1	-1%	-5%	7%[57.1 µM]	-5%	-13%	?
O=C(NCCO)c1ccc2c3n(nc2c1)-c1ccc(Cl)cc1CO3	11%	2%	11%	-15%	89µM*	10%

Screening data: PubChem BioAssay, National Center for Advancing Translational Sciences (NCATS)
